ELG1 repair inh: qHTS screen for small molecules that inhibit ELG1-dependent DNA repair in human embryonic kidney (HEK293T) cells expressing luciferase-tagged ELG1. Potency, µM (doses to about 46.1 µM), for inactives: at the highest dose activity change, negative = inhibition, actives largely listed as inhibitors. 330,000 compounds, 2.3% hits. HEK293T ELG1-luciferase reporter, luminescence, 16 h; DNA damage induced by 5-fluorouridine; also: % is scaled to controls: 0 for no effect and ±100 for the full control effect; nearly all actives have a fitted effect of over 55% in size
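Luminescence from the luciferase reporter, measured 30 min after ONE-Glo reagent at room temperature, was the read-out. Beforehand, 2,000 cells per well were exposed for 16 hr at 37 °C to 5-fluorouridine together with compound or vehicle.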
ELG1 genotox: qHTS screen for small molecules that induce genotoxicity in human embryonic kidney (HEK293T) cells expressing luciferase-tagged ELG1. 330,000 compounds, 1.3% hits. AID 504466, 2011. Potency, µM (doses to about 46 µM), inactives show at the highest dose activity change, positive = activation, most hits filed as activators. HEK293T ELG1-luciferase reporter, luminescence, 16 h; also: % of control where 0% means no effect; nearly all actives have a fitted effect of over 60% in size
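Luminescence read-out: rising ELG1-luciferase signal, reflecting elevated ELG1 protein under genetic stress, flags genotoxic compounds. Cells were treated for 16 hr at 37 °C before ONE-Glo detection.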
NPC1 prom act: qHTS Assay for NPC1 Promoter Activators; Potency, µM (highest dose often 9.22 µM), for inactives: at the top dose activation, actives largely listed as activators; Huh7 NPC1 promoter luciferase reporter, 24 h; 320,000 compounds, 2.4% hits; AID 485313, 2010; also: % of control where 0% means no effect; nearly all actives have a fitted effect of over 60% in size
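Huh7 cells stably carrying NPC1 promoter–luciferase, plated in Opti-MEM with 10% FBS for 2 h, were exposed to compound in DMSO for 24 h at 37 °C; luciferase reagent was added for 10 min and luminescence read.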
SMN2 splice up: qHTS Assay for Enhancers of SMN2 Splice Variant Expression. 210,000 compounds, 2.8% hits. HEK293 SMN2-luciferase splicing reporter, luminescence, 30-36 h. Potency, µM (series often up to 46.1 µM), without a hit: at the highest dose activity change, positive = activation, actives largely listed as activators. AID 1458, 2008; also: % of control where 0% means no effect; nearly all actives have a fitted effect of over 55% in size
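qHTS luciferase splicing reporter: luminescence rises when SMN2 exon 7 is included in transfected HEK293 cells. Compound exposure lasted 30-36 h at 37C, with 4.5 mM final sodium butyrate as control, followed by a ONE-Glo read.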
FLuc modulator: qHTS profiling assay for firefly luciferase inhibitor/activator using purifed enzyme and Km concentrations of substrates (counterscreen for miR-21 project). Potency, µM (titrated, usually from 57.5 µM), for the others: at the highest dose activity change, negative = inhibition, usual class: inhibitors. 360,000 compounds, 6.9% hits. purified FLuc, Km substrates, luminescence inhibition;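 also: plate controls were vehicle for no effect and reference inhibitor for full effect; nearly all actives have a fitted effect of over 55% in size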
Target sequence (P08659 whole entry, looked up): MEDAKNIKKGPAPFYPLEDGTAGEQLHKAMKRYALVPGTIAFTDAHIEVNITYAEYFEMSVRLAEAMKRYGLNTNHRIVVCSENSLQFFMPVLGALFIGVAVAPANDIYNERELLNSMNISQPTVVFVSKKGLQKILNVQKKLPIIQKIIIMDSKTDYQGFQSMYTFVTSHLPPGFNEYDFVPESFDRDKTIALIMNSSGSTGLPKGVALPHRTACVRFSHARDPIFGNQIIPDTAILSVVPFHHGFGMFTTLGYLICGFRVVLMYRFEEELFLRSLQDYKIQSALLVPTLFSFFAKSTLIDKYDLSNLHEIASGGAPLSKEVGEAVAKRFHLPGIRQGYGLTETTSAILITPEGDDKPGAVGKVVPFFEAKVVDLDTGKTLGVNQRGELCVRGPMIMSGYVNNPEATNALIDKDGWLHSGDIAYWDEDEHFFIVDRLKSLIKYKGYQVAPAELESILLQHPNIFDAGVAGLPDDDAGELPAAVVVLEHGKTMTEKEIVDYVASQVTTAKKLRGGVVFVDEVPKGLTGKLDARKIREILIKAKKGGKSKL
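Purified P. pyralis luciferase (10nM final) with 10uM D-luciferin and 10uM ATP (Km levels) in 50mM Tris acetate pH 7.5, 10mM Mg acetate, 0.01% Tween-20, 0.05% BSA; qHTS 6-point titration, ~60 µM downward; luminescence read.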
Rab9 prom act: qHTS Assay for Rab9 Promoter Activators; Potency, µM (titrated, usually from 9.22 µM), without a hit: top-dose activation, negative = inhibition, hits mostly activators; Huh7 Rab9 promoter-luciferase reporter, luminescence, 24 h; AID 485297, 2010; 320,000 compounds, 2.8% hits; also: % of control where 0% means no effect; nearly all actives have a fitted effect of over 60% in size
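Huh7 reporter line, Rab9 promoter upstream of luciferase. Compound exposure 24 h at 37 °C in reduced-serum medium with 10% FBS. Read-out: luminescence.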
Active calls of the source: *; ? = inconclusive; . = no result shown; ! = not active in a repeat; [ ] = another dose, or the depositor's remark. Rows were chosen to be rich in hits. Some 9.4% of all compounds tested hit in one or more screens of this group. Calls follow the shape of the dose curve; as a rule, active = well fitted curve in the direction sought with a large enough effect; inconclusive = small, poorly fitted or top-dose-only effect, or another doubt; inactive = no such curve, though single readings can be large; an effect the other way counts as inactive or inconclusive. Potency is read from the fitted curve at half-maximal effect.

SMILES	ELG1 repair inh	ELG1 genotox	NPC1 prom act	SMN2 splice up	FLuc modulator	Rab9 prom act
COc1cccc(NC(=O)Nc2ccc3nsnc3c2)c1	?	0%	?	13µM*	7.6µM*	2.8µM*
Clc1nssc1=Nc1ccccc1	?	-7%	1%	-12%	21µM*	-3%
COc1ccc(C(=O)/C=C/c2ccc(C)cc2)c(OC(=O)c2ccc([N+](=O)[O-])cc2)c1	?	6%	25%	5%	6.7µM*	21%
O=C1c2sc3nc4n(c(=O)c3c2CCC1Br)CCCCC4 (centres undefined)	?	?	29%	-4%	19µM*	?
Cc1ccc(C)c(NC(=O)c2cc(S(=O)(=O)N3CCCCCC3)ccc2F)c1	.	.	.	.	3%	.
COc1ccc(OC)c(NC2=C(c3ccccc3)C(=O)c3ccccc32)c1	.	.	.	-29%	-20%	.
Cc1cc(C)n(-c2nc3c(c(=O)[nH]c(=O)n3C)n2CCc2ccccc2)n1	?	-4%	2%	14µM*	2%	1%
N#CC1=C(N)N2C(=C(C#N)C1c1cccc(Br)c1)Nc1ccccc12 (centres undefined)	2.9µM*	-12%	-14%	-54%	0%	-24%
COCCn1c(C)cc(C(=O)CSc2nc3ccccc3s2)c1C	?	?	0.35µM*	-77%	0.54µM*	0.5µM*
COc1ccc(C(=O)OCc2cc(=O)n3c(C)csc3n2)cc1F	?	?	4µM*	.	?	2.2µM*
O=C(NNC(=O)c1cc(-c2ccncc2)nc2ccccc12)Nc1ccc(F)cc1	-12%	-10%	7%	.	?	12%
COCCN(CC(=O)Nc1cccc(C)c1C)C(=O)c1cc(-c2cccs2)nn1-c1ccccc1	13µM*	-4%	-3%	.	7%	-15%
C/C(=N\NC(=O)COc1ccc(C(C)(C)C)cc1)c1ccc(-n2ccnc2)cc1	?	16%	28%	?	0.38µM*	?
Cc1ccc(-c2cc(NC(=O)c3ccccc3Cl)on2)cc1	.	.	.	13µM*	?	.
C/C(=N\NC(=O)c1ccc(Cl)c(Cl)c1)c1ccc(Br)s1	-14%	0%	-9%	-46%	0%	-8%
O=C(OC1CCOC1=O)c1cc(-c2ccc(Br)cc2)nc2ccccc12 (centres undefined)	8%	-1%	-2%	8%	19µM*	1%
O=C(NNC(=S)Nc1ccc(F)cc1)c1cccc([N+](=O)[O-])c1	-11%	2%	1%	.	-9%	0%
COc1ccccc1/C=C/C=N/n1c(-c2ccc(F)cc2)n[nH]c1=S	-18%	0%	3%	.	?	2%
Cc1ccc(C2=C(Cl)C(=O)C(c3ccc(C)cc3)=C(Cl)C2=O)cc1	.	.	.	-2%[9.22 µM]	.	.
CC(=O)c1ccc(S(=O)(=O)Nc2cccc(-n3cnnn3)c2)cc1	14%	0%	0%	.	2%	0%
Cc1cccc(CCNC(=O)c2nn(C)c3c2CSc2ccccc2-3)c1	.	.	.	.	-5%	.
COc1ccccc1Nc1nc(-c2sc(NC(=O)CC(C)C)nc2C)cs1	?	-7%	-12%	-25%	?	-8%
Cc1ccc(S(=O)(=O)N2CCCCC2)cc1C(=O)NCCC1=CCCCC1	1%	-3%	7%	.	0%	-3%
COc1ccc(OC)c(S(=O)(=O)N2CCC(n3c(C)nc4cccnc43)CC2)c1	.	.	.	.	-3%	.
O=C(CCCN1C(=O)c2cccnc2Oc2ccc(Cl)cc21)NCc1ccccc1F	.	.	.	.	-10%	.
SMILES	ELG1 repair inh	ELG1 genotox	NPC1 prom act	SMN2 splice up	FLuc modulator	Rab9 prom act
Cc1cc(C(=O)N/N=C/c2ccc([N+](=O)[O-])cc2)c2ccccc2n1	?	5%	-31%	.	-3%	-15%
COc1ccc(S(=O)(=O)NCCc2csc(-c3cccc(F)c3)n2)cc1OC	.	.	.	.	-7%	.
CC(=O)c1c(C)n(-c2ccc(Br)cc2)c2ccc(O)cc12	-15%	-9%	0%	.	-1%	-1%
COc1nc(C)ccc1-c1noc(-c2cccnc2)n1	?	?	?	.	24µM*	?
Cc1ccc(-c2nc3ccccc3n2C)o1	?	2.9µM*	1.6µM*	11µM*	5.4µM*	1.1µM*
CN(C)S(=O)(=O)Nc1ccc(-c2cn3ccsc3n2)cc1	.	.	.	.	27µM*	.
C=CCC[C@@H](Cc1ccc(F)cc1)C(=O)OC[C@@H](Cc1c[nH]c2ccccc12)NC(=O)[C@@H](CC=C)CC(=O)NCCO	?	-8%	.	.	.	.
c1ccc2c(c1)CCCN2c1nc2ccccc2n2cnnc12	?	10%	1%	3%	15µM*	7%
O=C(N/N=C/c1cccnc1)c1ccc(CN2c3cccc4cccc(c34)S2(=O)=O)cc1	23µM*	-4%	0%	8%	-11%	14%
O=C(CSc1cn(CCNC(=O)c2cccc(C(F)(F)F)c2)c2ccccc12)Nc1ccc2c(c1)OCCO2	.	.	.	-40%	-17%	.
O=C(C1CCN(S(=O)(=O)c2cccc3nsnc23)CC1)N1CC=C(c2ccccc2)CC1	18µM*	-8%	-2%	-38%	-9%	-3%
Cc1cc(-c2csc(NC(=O)c3cccc(S(=O)(=O)N(C)C)c3)n2)c(C)n1-c1ccccc1	?	-10%	-7%	-45%	?	-21%
Cc1ccc(NC(=O)c2ccccc2O)cc1	?	?	2µM*	2.8µM*	0.95µM*	0.63µM*
O=C(CN1CCSc2ccccc21)N1CCN(c2cccc(Cl)c2)CC1	.	.	.	.	-10%	.
O=C(COc1ccc(Cl)cc1Br)NC1CC1	?	10%	?	.	13µM*	28%
CN(CC(=O)Nc1ccccc1Br)C(=O)c1ccccc1-c1nc2ccccc2s1	21µM*	-9%	5%	.	-4%	2%
O=C(Nc1ccc(-c2csc(-c3ccccc3)n2)cc1)c1ccccc1	-3%	3%	-5%	-6%	0%	-2%
CC(=O)c1cccc(NC(=O)c2ccc(N(C)S(C)(=O)=O)cc2)c1	14%	13%	-2%	-10%	?	-5%
COc1ccc(N2C(=O)c3ccccc3NC2c2ccc(OC)c(COc3ccccn3)c2)cc1 (centres undefined)	?	?	?	13µM*	-2%	?
COc1cc(NC(=O)c2nnn(CC(=O)Nc3cc(C)ccc3C)c2N)cc(OC)c1	.	.	.	.	-2%	.
NC(=O)C1CCN(C(=S)c2ccc(-c3ccc(Br)cc3)o2)CC1	?	10µM*!	?	8.9µM*	?	?

Assay outcomes as filed in PubChem.
